# From article PMC4336329 (PLoS ONE, 2015)
# The whole screen tested about 310,000 compounds, of which about 14,000 (4.5%) showed an effect of 50% or more. The effect is printed as a negative number. The full list was thinned out, with strong results kept by preference.
# Molecular target: human ether-à-go-go-related gene (hERG) potassium channel (human, UniProt Q12809)
# Assay: primary screen, population patch clamp on CHO cells stably expressing hERG; higher = less effect of the substance
# 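Also: peak tail current of the secondary pulse compared with the same well before compound.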
# Chain of human ether-à-go-go-related gene (hERG) potassium channel (Q12809 whole entry, looked up): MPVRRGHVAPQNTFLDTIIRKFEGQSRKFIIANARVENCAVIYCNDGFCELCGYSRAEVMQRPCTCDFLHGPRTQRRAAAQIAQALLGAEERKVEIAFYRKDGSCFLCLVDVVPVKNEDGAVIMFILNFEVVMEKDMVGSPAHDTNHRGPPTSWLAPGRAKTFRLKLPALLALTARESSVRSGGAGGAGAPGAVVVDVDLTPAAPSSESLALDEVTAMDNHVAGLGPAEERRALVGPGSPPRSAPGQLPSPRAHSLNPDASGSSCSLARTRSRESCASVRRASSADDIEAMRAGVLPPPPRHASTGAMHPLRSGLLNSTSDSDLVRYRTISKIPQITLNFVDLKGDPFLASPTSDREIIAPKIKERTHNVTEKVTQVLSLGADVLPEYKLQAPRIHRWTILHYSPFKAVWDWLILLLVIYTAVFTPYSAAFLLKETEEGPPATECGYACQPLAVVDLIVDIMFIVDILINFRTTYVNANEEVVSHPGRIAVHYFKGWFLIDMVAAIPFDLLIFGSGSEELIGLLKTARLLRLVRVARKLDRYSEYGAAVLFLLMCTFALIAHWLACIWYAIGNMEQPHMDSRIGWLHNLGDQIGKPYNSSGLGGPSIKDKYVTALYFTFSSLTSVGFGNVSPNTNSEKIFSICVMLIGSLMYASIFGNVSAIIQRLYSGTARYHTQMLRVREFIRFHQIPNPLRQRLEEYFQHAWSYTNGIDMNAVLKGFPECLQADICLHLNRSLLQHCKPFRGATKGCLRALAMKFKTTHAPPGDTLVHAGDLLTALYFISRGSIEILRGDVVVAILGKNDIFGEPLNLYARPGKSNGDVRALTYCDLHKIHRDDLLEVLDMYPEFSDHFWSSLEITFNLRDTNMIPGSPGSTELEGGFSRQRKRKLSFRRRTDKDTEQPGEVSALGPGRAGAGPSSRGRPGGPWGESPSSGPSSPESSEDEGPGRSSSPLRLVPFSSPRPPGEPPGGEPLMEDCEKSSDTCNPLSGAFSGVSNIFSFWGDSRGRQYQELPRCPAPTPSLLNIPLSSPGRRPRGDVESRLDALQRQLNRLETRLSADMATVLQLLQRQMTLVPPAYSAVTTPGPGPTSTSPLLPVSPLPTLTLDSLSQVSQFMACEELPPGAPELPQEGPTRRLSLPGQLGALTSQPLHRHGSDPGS
row,Structure (SMILES),"hERG current change (%, negative = inhibition) at 10uM [%]"
1,CCC(CC)C(=O)N1CC(=O)Nc2ccc(C)cc2C1c1ccccc1 (stereo not drawn),-38.1
2,Nc1c(N(Cc2ccco2)C(=O)COc2ccccc2F)c(=O)[nH]c(=O)n1Cc1ccccc1,0.883
3,CCN(CC)C(=O)CSc1nnc(-c2cccs2)n1Cc1ccco1,-11
4,CC(NC(=O)COC(=O)c1ccc([N+](=O)[O-])s1)c1ccccc1 (stereo not drawn),-20.8
5,CSc1cccc(NC(=O)Nc2ccccc2C(N)=O)c1,15.3
6,C=CCn1c(SCC(=O)NC2CCS(=O)(=O)C2)nc2sc(CC)cc2c1=O (stereo not drawn),-47.8
7,CN(C)CCCN(Cc1ccccc1)C(=S)Nc1cccc(C(F)(F)F)c1,-52.6
8,Cl.OC(COCc1ccc(Cl)cc1)CN1CCc2ccccc2C1 (stereo not drawn),-70.4
9,COc1ccc(C(=O)Nc2ccc(Cl)cn2)cc1S(=O)(=O)N1CCCC1,-48
10,COc1ccc(CN(Cc2ccccn2)S(=O)(=O)c2ccc(-n3cnnn3)cc2)cc1,-72.7
11,COc1cc(/C=N/NC(=O)C2CCN(CC(O)COCc3ccccc3)CC2)cc(OC)c1OC (stereo not drawn),-71.7
12,CN1CCN(CC/C=C2\c3ccccc3Sc3ccc(S(=O)(=O)N(C)C)cc32)CC1,-58
13,Cc1nc2nc(COc3ccccc3)[nH]n2c(=O)c1Cc1ccccc1,0.308
14,CS(=O)(=O)c1nc(S(=O)(=O)c2ccc(Cl)cc2)c(NCCN2CCOCC2)s1,-31.6
15,Cc1ccc(NC2=Nc3ccccc3CC2)cc1,-18.2
16,CCCn1c(N)nc2ccccc21,8.05
17,Cn1cc(CN2CCCC(CO)(Cc3cccc(Cl)c3)C2)cn1 (stereo not drawn),-17.1
18,COc1ccc(NC(=O)NC2(C(=O)N3CCCC3)CCCCC2)cc1,22
19,Nc1c(Cl)c(Cl)nc(C(=O)OCC(=O)NC2CCCCC2)c1Cl,-58.2

row,Structure (SMILES),"hERG current change (%, negative = inhibition) at 10uM [%]"
1,Cc1cc(C)nc(NC(=O)CCC2CCCC2)c1,-4.11
2,CC(C)(CO)NCc1ccccc1OCC(=O)Nc1ccccc1,-14
3,COc1ccc(/C=N/NC(=O)c2cccnc2)cc1CN1CCOCC1,13.6
4,COc1ccccc1CN(C(=O)c1ccco1)C(C(=O)NC1CCCC1)c1ccncc1 (stereo not drawn),-8.04
5,C=CCn1c(SCC(=O)N2CCN(C(=O)c3ccco3)CC2)nc2sc(CC)cc2c1=O,-76.3
6,Cc1cc(C)n(C(=O)c2cc(F)c(F)cc2C)n1,4.1
7,CCN1CCN(C(=S)Nc2cccc(C(F)(F)F)c2)CC1,-7.79
8,Cc1ccc(F)cc1NC(=O)CN1CCN(Cc2ccccc2)CC1,-63.2
9,CCc1nnc(NC(=O)CSc2ncc(-c3ccccc3)n2C)s1,-0.226
10,CCc1cccc(NC(=O)CCS(=O)(=O)c2cc3c(cc2C)NC(=O)CO3)c1,-14.1
11,Cc1ccc2ncnc(NCCCN3CCOCC3)c2c1,-13.6
12,CCOC(=O)N1CCc2c(sc3[nH]c(=S)[nH]c(=S)c23)C1,13.4
13,N/C(=N\OS(=O)(=O)c1ccc2ccccc2c1)c1cccnc1,5.24
14,CN(Cc1ccccc1)S(=O)(=O)c1ccc(Cl)c(C(=O)NCc2ccc3c(c2)OCO3)c1,5.48
15,O=C(Nc1ccc(Cl)c(-c2nc3ccccc3[nH]2)c1)c1ccc2c(c1)OCO2,-15
16,Fc1ccc(-c2c[nH]c(=S)n2Cc2ccccc2)cc1,-38
17,CC1(C)CC(=O)c2c(O)cc(OCc3ccc([N+](=O)[O-])cc3)cc2O1,15.1
18,CCOc1ccccc1NC(=O)CN1CCC(NC(=O)c2ccccc2C)CC1,-59.4
19,C/C(CCc1ccc2c(c1)OCO2)=N\NC(=O)c1ccccc1,9.96

row,Structure (SMILES),"hERG current change (%, negative = inhibition) at 10uM [%]"
1,Br.CCOc1ccc(C2=CS/C(=C(\C#N)c3nnc4n3CCCCC4)N2CC)cc1,-47.3
2,CC(=O)c1c(C)n(C)c2ccc(OC(=O)c3ccc([N+](=O)[O-])cc3)cc12,17.2
3,COc1cccc(C2C(C#N)=C(N)Oc3cc(C)n(Cc4ccccn4)c(=O)c32)c1OC (stereo not drawn),3.7
4,O=C(NCc1cccc(Cl)c1)c1ccc2c(c1)SC1=NS(=O)(=O)CCN12,-5.52
5,O=C(NCCOc1ccccc1)c1cncc(Br)c1,-26.8
6,Cc1cccnc1NC(=O)CNC(=O)COc1ccccc1,6.69
7,C/C(=N\N1CCCCC1c1cccnc1)c1c(O)n(C2CCCCC2)c(=S)[nH]c1=O (stereo not drawn),0.0734
8,Cc1cc(C(=O)CSc2cccc[n+]2[O-])c(C)n1-c1ccc(Br)cc1,-68.6
9,O=C(Nc1cc(S(=O)(=O)N2CCCCC2)ccc1Oc1ccccc1)C1=COCCO1,-10.6
10,Cc1cc(SCC(=O)NCCN2C(=O)CSC2=O)nc2c(C)cccc12,0.207
11,COc1ccc(CCn2c(=N)c(C(=O)NC3CCCCC3)cc3c(=O)n4ccccc4nc32)cc1,-79.4
12,COc1ccc(OCC(=O)Nc2ccccc2C(=O)NC2CC2)cc1,-13.4
13,CCn1cnc2cc(NCc3ccc(N(C)C)cc3)ccc21,-8.28
14,Cc1ccc(-c2c[n+]3c(n2-c2ccccc2)SCC3)cc1.[Br-],-35.8
15,N#C/C(=C/Nc1ccccc1)c1ccsc1,7.85
16,COc1ccc(C(=O)NCCc2nnc(SCC(=O)Nc3ccccc3C(C)C)n2C)cc1,-13.3
17,Cc1cc(C)nc(SCc2nnc(SCC(N)=O)o2)n1,15.7
18,Cc1cccc(N2C(=O)C(CC(=O)Nc3cccc(F)c3)N(CCc3ccncc3)C2=O)c1 (stereo not drawn),-43.6
19,O=C(Nc1ccc(Cl)c(Cl)c1)N(Cc1cccnc1)Cc1ccco1,-73.7
